# Laboratory results published in publication PMC5540273 (PLoS ONE, 2017).
# Where two headings read alike, the source gives them in different places.
# Tests used:
# GRK3 = test system: T1, GRK3; conditions: concentration: 1 μM, replicates: in singlicate; n = 1
# T1 construct: gene ADRBK2
# GRK4 = conditions: concentration: 1 μM, replicates: in singlicate; n = 1
# GRK7 = conditions: concentration: 1 μM, replicates: in singlicate; n = 1
# GSK3A = conditions: concentration: 1 μM, replicates: in singlicate; n = 1
# GSK3B = conditions: n = 1
# HASPIN = test system: T2, HASPIN; conditions: concentration: 1 μM, replicates: in singlicate; n = 1
# T2 construct: gene GSG2
# HCK = conditions: concentration: 1 μM, replicates: in singlicate; n = 1
# HIPK1 = conditions: concentration: 1 μM, replicates: in singlicate; n = 1
# HIPK2 = conditions: concentration: 1 μM, replicates: in singlicate; n = 1
# HIPK3 = conditions: concentration: 1 μM, replicates: in singlicate; n = 1
# HIPK4 = conditions: concentration: 1 μM, replicates: in singlicate; n = 1
# HPK1 = conditions: concentration: 1 μM, replicates: in singlicate; n = 1
# HUNK = conditions: concentration: 1 μM, replicates: in singlicate; n = 1
# ICK = conditions: concentration: 1 μM, replicates: in singlicate; n = 1
# IGF1R = conditions: concentration: 1 μM, replicates: in singlicate; n = 1
# IKK-alpha = test system: T3, IKK-alpha; conditions: concentration: 1 μM, replicates: in singlicate; n = 1
# T3 construct: gene CHUK
# IKK-beta = test system: T4, IKK-beta; conditions: concentration: 1 μM, replicates: in singlicate; n = 1
# T4 construct: gene IKBKB
# IKK-epsilon = test system: T5, IKK-epsilon; conditions: concentration: 1 μM, replicates: in singlicate; n = 1
# T5 construct: gene IKBKE
# INSRR = conditions: concentration: 1 μM, replicates: in singlicate; n = 1
# INSR = conditions: concentration: 1 μM, replicates: in singlicate; n = 1
# [1] = concentration: 1 μM, replicates: in singlicate
# 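Further: KINOMEscan kinase panel screen.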
compound,measurement,setting,value
FC(F)(F)c1ccccc1-c1cc(-c2c[nH]nc2-c2ccccn2)ccn1 [GW679396],%Inh,GRK3,14%
same,%Inh,GRK4,0%
same,%Inh,GRK7,0%
same,%Inh,GSK3A,2%
same,%Inh,GSK3B; [1],12%
same,%Inh,HASPIN,0%
same,%Inh,HCK,0%
same,%Inh,HIPK1,0%
same,%Inh,HIPK2,0%
same,%Inh,HIPK3,17%
same,%Inh,HIPK4,0%
same,%Inh,HPK1,0%
same,%Inh,HUNK,0%
same,%Inh,ICK,3%
same,%Inh,IGF1R,0%
same,%Inh,IKK-alpha,0%
same,%Inh,IKK-beta,0%
same,%Inh,IKK-epsilon,100%
same,%Inh,INSRR,0%
same,%Inh,INSR,0%
Cn1cncc1-c1cc2c(Nc3ccc(OCc4ccccc4)cc3)ncnc2cn1 [GW281179],%Inh,GRK3,33%
same,%Inh,GRK4,0%
same,%Inh,GRK7,0%
same,%Inh,GSK3A,8%
same,%Inh,GSK3B; [1],11%
same,%Inh,HASPIN,0%
same,%Inh,HCK,0%
same,%Inh,HIPK1,0%
same,%Inh,HIPK2,0%
same,%Inh,HIPK3,0%
same,%Inh,HIPK4,0%
same,%Inh,HPK1,25%
same,%Inh,HUNK,8%
same,%Inh,ICK,5%
same,%Inh,IGF1R,4%
same,%Inh,IKK-alpha,0%
same,%Inh,IKK-beta,6%
same,%Inh,IKK-epsilon,4%
same,%Inh,INSRR,0%
same,%Inh,INSR,2%
CC(=O)c1cccc(NC(=O)NC2CCN(c3ccnc(Nc4ccc(F)cc4)n3)C2)c1 (stereo not drawn) [GSK1379710],%Inh,GRK3,49%
same,%Inh,GRK4,0%
same,%Inh,GRK7,0%
same,%Inh,GSK3A,32%
same,%Inh,GSK3B; [1],4%
same,%Inh,HASPIN,26%
same,%Inh,HCK,2%
same,%Inh,HIPK1,0%
same,%Inh,HIPK2,0%
same,%Inh,HIPK3,7%
same,%Inh,HIPK4,0%
same,%Inh,HPK1,50%
same,%Inh,HUNK,0%
same,%Inh,ICK,5%
same,%Inh,IGF1R,0%
same,%Inh,IKK-alpha,4%
same,%Inh,IKK-beta,1%
same,%Inh,IKK-epsilon,33%
same,%Inh,INSRR,0%
same,%Inh,INSR,12%
COc1ccc(Nc2nccc(N3CCC(NC(=O)C(C)c4ccc(Cl)cc4)CC3)n2)cc1 (stereo not drawn) [GSK1379812],%Inh,GRK3,8%
same,%Inh,GRK4,0%
same,%Inh,GRK7,0%
same,%Inh,GSK3A,16%
same,%Inh,GSK3B; [1],8%
same,%Inh,HASPIN,0%
same,%Inh,HCK,0%
same,%Inh,HIPK1,0%
same,%Inh,HIPK2,0%
same,%Inh,HIPK3,15%
same,%Inh,HIPK4,0%
same,%Inh,HPK1,39%
same,%Inh,HUNK,10%
same,%Inh,ICK,0%
same,%Inh,IGF1R,0%
same,%Inh,IKK-alpha,0%
same,%Inh,IKK-beta,0%
same,%Inh,IKK-epsilon,100%
same,%Inh,INSRR,0%
same,%Inh,INSR,15%
CNC(=O)c1ccc(C)c(-n2c(C)cc(OCc3ccc(F)cc3F)c(Br)c2=O)c1,%Inh,GRK3,0%
same,%Inh,GRK4,2%
same,%Inh,GRK7,0%
same,%Inh,GSK3A,0%
same,%Inh,GSK3B; [1],0%
same,%Inh,HASPIN,18%
same,%Inh,HCK,0%
same,%Inh,HIPK1,0%
same,%Inh,HIPK2,0%
same,%Inh,HIPK3,0%
same,%Inh,HIPK4,0%
same,%Inh,HPK1,0%
same,%Inh,HUNK,0%
same,%Inh,ICK,0%
same,%Inh,IGF1R,0%
same,%Inh,IKK-alpha,0%
same,%Inh,IKK-beta,0%
same,%Inh,IKK-epsilon,0%
same,%Inh,INSRR,6%
same,%Inh,INSR,0%
Fc1ccc(-c2nc3n(c2-c2ccncc2)CCS3)cc1 [GI98581],%Inh,GRK3,21%
same,%Inh,GRK4,0%
same,%Inh,GRK7,0%
same,%Inh,GSK3A,14%
same,%Inh,GSK3B; [1],19%
same,%Inh,HASPIN,13%
same,%Inh,HCK,0%
same,%Inh,HIPK1,0%
same,%Inh,HIPK2,0%
same,%Inh,HIPK3,0%
same,%Inh,HIPK4,0%
same,%Inh,HPK1,44%
same,%Inh,HUNK,8%
same,%Inh,ICK,0%
same,%Inh,IGF1R,17%
same,%Inh,IKK-alpha,0%
same,%Inh,IKK-beta,0%
same,%Inh,IKK-epsilon,0%
same,%Inh,INSRR,6%
same,%Inh,INSR,0%
O=c1cc(N2CCOCC2)nc2n(Cc3ccccc3F)ccn12 [GSK2297428],%Inh,GRK3,0%
same,%Inh,GRK4,0%
same,%Inh,GRK7,0%
same,%Inh,GSK3A,80%
same,%Inh,GSK3B; [1],3%
same,%Inh,HASPIN,35%
same,%Inh,HCK,0%
same,%Inh,HIPK1,33%
same,%Inh,HIPK2,0%
same,%Inh,HIPK3,35%
same,%Inh,HIPK4,0%
same,%Inh,HPK1,34%
same,%Inh,HUNK,0%
same,%Inh,ICK,0%
same,%Inh,IGF1R,7%
same,%Inh,IKK-alpha,0%
same,%Inh,IKK-beta,0%
same,%Inh,IKK-epsilon,0%
same,%Inh,INSRR,0%
same,%Inh,INSR,0%
CNc1cc(-c2ccc3c(N)n[nH]c3c2)nc(N)n1 [GSK2224810],%Inh,GRK3,10%
same,%Inh,GRK4,0%
same,%Inh,GRK7,0%
same,%Inh,GSK3A,6%
same,%Inh,GSK3B; [1],0%
same,%Inh,HASPIN,61%
same,%Inh,HCK,0%
same,%Inh,HIPK1,14%
same,%Inh,HIPK2,0%
same,%Inh,HIPK3,18%
same,%Inh,HIPK4,14%
same,%Inh,HPK1,41%
same,%Inh,HUNK,5%
same,%Inh,ICK,12%
same,%Inh,IGF1R,0%
same,%Inh,IKK-alpha,6%
same,%Inh,IKK-beta,0%
same,%Inh,IKK-epsilon,39%
same,%Inh,INSRR,0%
same,%Inh,INSR,19%
COc1ccc(CSc2nnc(-c3ccc4ncsc4c3)o2)cc1C(F)(F)F,%Inh,GRK3,1%
same,%Inh,GRK4,18%
same,%Inh,GRK7,0%
same,%Inh,GSK3A,98.4%
same,%Inh,GSK3B; 1 µM,89%
same,%Inh,HASPIN,45%
same,%Inh,HCK,0%
same,%Inh,HIPK1,38%
same,%Inh,HIPK2,0%
same,%Inh,HIPK3,0%
same,%Inh,HIPK4,0%
same,%Inh,HPK1,0%
same,%Inh,HUNK,1%
same,%Inh,ICK,0%
same,%Inh,IGF1R,0%
same,%Inh,IKK-alpha,0%
same,%Inh,IKK-beta,0%
same,%Inh,IKK-epsilon,0%
same,%Inh,INSRR,1%
same,%Inh,INSR,0%
